Screening results (PubChem BioAssay)
HT1080 IDH1KD tx – toxicity to HT-1080 IDH1 knockdown cells (counter line). HT-1080 IDH1 knockdown viability, ATP luminescence, 48 h. 360,000 tested, 2% active. Potency, µM (top dose mostly 46.1 µM), inactives show top-dose activity, negative = toxicity, hits mostly cytotoxic;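 further: 0% = DMSO wells and -100% = cell-free medium wells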
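After a 2 h attachment period, IDH1KD HT-1080 cells took pin-transferred compound for 48 h at 37 °C; ATP-based luminescence after 10 min room-temperature reagent incubation reported viability.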
HT1080-NT tox – kills 2HG-producing HT-1080-NT fibrosarcoma cells; HT-1080-NT fibrosarcoma viability, CellTiter-Glo ATP luminescence, 48 h; 360,000 tested, 1.6% active; Potency, µM (top dose mostly 46.1 µM), for the others: at the highest dose activity, negative = less viability, actives largely listed as cytotoxic; AID 686970;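 further: NT is the 2HG producing partner of a matched IDH1 knockdown line; 0% = DMSO-treated cells and -100% = media-only wells without cells; nearly all actives have a fitted effect of over 55% in size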
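Luminescent CellTiter-Glo readout after 48 hours of compound exposure at 37 degrees C defined viability of HT-1080-NT cells. Activity was normalized to DMSO wells and cell-free media wells; concentration-response curves were fitted and assigned curve classes.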
SW480 rereplic – DNA re-replication induction in SW480 cells; Potency, µM (highest dose often 46.1 µM), inactives show at the highest dose re-replication activation, actives largely listed as activators; AID 624297; 340,000 tested, 1.8% active; SW480 DNA re-replication, Hoechst DNA content imaging, 48 h; further: % of control where 0% means no effect; nearly all actives have a fitted effect of over 55% in size
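Per well, 250 cells were exposed to pinned compound for 48 hr. Nuclear DNA was visualised with Hoechst (40 min, 37 C) and total object intensity recorded by fluorescence scanning.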
KB-3-1 tox – kills parental KB-3-1 adenocarcinoma cells; KB-3-1 viability, CellTiter-Glo ATP luminescence, 72 h; Potency, µM (titrated, usually from 46.1 µM), most hits filed as cytotoxic; 400,000 tested, 1.4% active; AID 1347075; further: on the % scale 0 is the no-effect control and ±100 the full control effect; nearly all actives have a fitted effect of over 60% in size
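Cells are dispensed, compounds pinned in, plates held at 37 °C for 72 h, then CellTiter-Glo is added and luminescence read after 10 minutes. Cell line: parental KB-3-1 in phenol-red-free DMEM, 10% FBS.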
KB-V1 MDR tox – KB-V1 MDR subline cytotoxicity; Potency, µM (highest dose often 46.1 µM), hits mostly cytotoxic; 400,000 tested, 3.4% active; KB-V1 MDR cells viability, CellTiter-Glo, 72 h; further: on the % scale 0 is the no-effect control and ±100 the full control effect; nearly all actives have a fitted effect of over 60% in size
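Compound-treated KB-V1 multidrug-resistant cells, 72 h, 37 degrees C; viability by CellTiter-Glo. Fitted qHTS curves give the values.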
MCF10A rerep – induces DNA re-replication in MCF 10a normal breast cells. AID 624296. 350,000 tested, 2.9% active. Potency, µM (highest dose often 46.1 µM), without a hit: at the highest dose activity, positive = re-replication, usual class: activators. MCF 10A DNA re-replication, Hoechst nuclear intensity, 48 h; further: % of control where 0% means no effect; nearly all actives have a fitted effect of over 50% in size
* = called active by the depositor; i = inactive; ? = inconclusive; . = not tested or not shown; [ ] = dose if it differs, or a comment. Sampled rows, rich in hits. Any-hit rate of the full collection: about 7.9%. The call rests on the fitted dose curve; in most records, active means well fitted curve in the direction sought with a large enough effect; inconclusive means small, poorly fitted or top-dose-only effect, or another doubt; inactive means no such curve, though single readings can be large; an effect the other way counts as inactive or inconclusive. Potency means the concentration at half of the fitted maximal effect.

SMILES	HT1080 IDH1KD tx	HT1080-NT tox	SW480 rereplic	KB-3-1 tox	KB-V1 MDR tox	MCF10A rerep
Cc1[nH]c2ccccc2c1C1N2CC3(C)CN1CC(C)(C2)C3=O (centres undefined)	.	.	.	i	i	.
O=c1cc(-c2ccccc2)[nH]n1-c1ccccc1	?	?	?	i	i	?
CCN(C(=O)CSc1nc2ncccc2[nH]1)c1ccc(C(C)C)cc1	.	.	.	i	i	.
COc1ccc(-n2ccnc(SCC(=O)NCc3ccccc3Cl)c2=O)cc1	0.0%	-1.5%	-4.0%	i	i	-12.2%
Cc1cccc(NC(=O)c2oc3ccccc3c2NC(=O)c2cc(=O)c3ccccc3o2)c1	.	.	.	i	?	.
CS(=O)(=O)c1nc([N+](=O)[O-])nn1CCCc1ccccc1	?	?	-128.8%	25.9µM*	?	4.61µM*
COc1ccc(C=C2CS(=O)(=O)CC(=Cc3ccc(OC)cc3)C2=O)cc1	3.66µM*	?	.	?	?	.
O=C(N/N=C(\c1ccccc1)c1ccccn1)c1cccc([N+](=O)[O-])c1	?	?	-4.4%	?	i	5.1%
COc1ccc(CNC(=O)C2CC(c3ccccc3C(F)(F)F)=NO2)cc1 (centres undefined)	4.2%	7.6%	19.2%[9.22 µM]	i	i	-13.2%
COc1nc(N2CCCCCC2)nc(N2CCCCCC2)n1	-19.1%	-6.7%	18.6%	?	14.6µM*	18.4µM*
CC(C)(C)c1cc(C(=O)NNc2cccc(Cl)c2)n(Cc2ccccc2)n1	18.4µM*	20.6µM*	2.1%	?	?	?
CCCCOc1ccc(Cc2c(Cl)nc(SC)nc2N2CCOCC2)cc1	0.7%	-1.4%	3.9%	i	20.6µM*	15.4%
C[C@H](CO)N1C[C@H](C)[C@H](CN(C)Cc2ccncc2)Oc2ccc(NC(=O)Nc3ccc(C(F)(F)F)cc3)cc2CC1=O	?	?	?	6.51µM*	i	?
N=C1/C(=C/c2ccc(-c3cccc(C(=O)O)c3)o2)C(=O)N=C2SC=C(c3ccccc3)N12	2.1%	-16.0%	-2.5%	i	i	5.8µM*
CCCc1ccc(OCC(=O)Nc2sc3c(c2C(=O)OCC)CCC(C(C)(C)C)C3)cc1 (centres undefined)	.	.	.	i	i	.
O=C(O)c1ccccc1C(=O)OC1CCCC2CCCC21 (centres undefined)	20.4%	-2.6%	-0.9%	i	i	-2.5%
O=S(=O)(c1ccc(Br)cc1)N1CCN(c2cc(-c3ccccc3)nc3ncnn23)CC1	-2.9%	13.4%	-1.9%	?	13µM*	24.1%
CN(C)c1ccc(CC(=O)N2CCCCC2c2cc(C(=O)Nc3ccccc3Cl)no2)cc1 (centres undefined)	?	32.6µM*	.	i	i	.
CCN(CC)CCNC(=O)c1cc2c(=O)[nH]c3ccc(C)cc3c2s1	.	.	.	i	?	.
CNC(=O)COc1ccc(Nc2nnc(-c3ccc(C)c(S(=O)(=O)NC(C)(C)C)c3)c3ccccc23)cc1	.	.	.	i	i	.
CC(C)c1ccc(CN2CCN(C(=O)CSc3nnnn3C3CC3)CC2)cc1	-3.6%	?	2.3%	?	i	1.6%
Cc1cccc(C(=O)Nc2ccc(NC(=O)c3cccc(C)c3)cc2)c1	-3.3%	1.5%	.	?	i	.
CCOc1ccccc1C(=O)NCC(c1ccc(N(C)C)cc1)N1CCc2ccccc21 (centres undefined)	.	.	.	i	i	.
COc1cccc(C(=O)NC2=NC(c3ccccc3F)CC(=O)N2)c1 (centres undefined)	.	.	.	i	i	.
COc1ccc(O)c(/C=N/NC(=O)c2ccc(OCc3cccc(Br)c3)cc2)c1	5.17µM*	1.64µM*	4.11µM*	?	3.26µM*	?
SMILES	HT1080 IDH1KD tx	HT1080-NT tox	SW480 rereplic	KB-3-1 tox	KB-V1 MDR tox	MCF10A rerep
Cc1ccnc(NC(=S)N2CCN(c3ccc(O)cc3)CC2)c1	.	.	.	i	i	.
CCOC(=O)N1CCC(NC(=O)C2CCCN(Cc3nc(-c4cccc(C)c4)oc3C)C2)CC1 (centres undefined)	?	?	0.4%	i	?	?
COc1ccc(NC(=O)Nc2ccc(OCc3ccccc3)cc2)cn1	-19.2%	-29.7%	-0.6%	i	i	25.5%
NC(=O)c1ccc(Cn2c(C(=O)c3cc(Cl)c(N)c(Cl)c3)c3ccccc3[n+]2[O-])cc1	11.6µM*	16.4µM*	?	?	i	11.6µM*
Cc1ccc(NC(=S)N/N=C/c2c(C)nn(-c3ccccc3)c2N2CCCC2)cc1	21.8%	5.1%	14.4%	i	i	?
Cc1ccc(-n2ncc3c(N4CCN(Cc5ccccc5)CC4)ncnc32)cc1C	.	.	.	i	?	.
CCOC(=O)Cc1c(C)c2ccc(N(CC)CC)cc2oc1=O	-2.0%	?	14.6µM*	i	?	18.4µM*
COc1ccc(OC)c(-c2csc(N(Cc3ccco3)C(=O)c3ccco3)n2)c1	?	-3.6%	1.0%	i	i	?
CC(C)(C)c1cc(C(=O)NNc2ccc(OC(F)(F)F)cc2)n(Cc2ccccc2)n1	7.31µM*	?	-35.1%	i	?	18.4µM*
CCN(CC)S(=O)(=O)c1ccc2c(c1)N(CC(=O)NCCc1ccc(OC)c(OC)c1)C(=O)CO2	.	.	.	i	i	.
Cc1ccc(-c2nnc(CSc3nnc(COc4ccccc4)n3-c3ccc(C)cc3)o2)cc1	-12.2%	-0.7%	?	i	?	23.1µM*
COc1ccc(Cl)cc1C(Nc1cccnc1)c1ccc2cccnc2c1O (centres undefined)	10.3µM*	?	7.31µM*	?	?	?
CCN1CCN(c2ccc(NC(=O)COc3ccc(Cl)cc3C)cc2)CC1	11.9%	-0.9%[9.24 µM]	14.6µM*	?	?	?
O=C1CS(=O)(=O)C2(C(=O)N(Cc3ccccc3Cl)c3ccccc32)N1c1ccc(F)cc1 (centres undefined)	.	.	.	i	i	.
CNC(=O)c1[nH]nc2c1CCc1cc(OC)ccc1-2	-1.6%	21.1%	?	i	i	1.5%
Cc1ccc(N2C(=O)CN(Cc3sccc3C)C2=S)cc1C	8.4%	8.6%	0.4%	?	16.4µM*	?
O=C(NCc1ccccc1Cl)[C@H]1CCCN1C(=O)[C@H]1CCCN1C(=O)c1ccc(Cl)cc1	1.8%	11.6%	.	i	i	.
CCCC(=O)NC(c1ccc(OC)cc1)c1ccc2cccnc2c1O (centres undefined)	?	-27.6%	-5.9%	?	7.31µM*	?
